Experimental data reported in PubChem BioAssay AID1159580 (chemical genetic matrix, 2015).
The campaign covered roughly 5,500 compounds. About 2,000 (36%) were called active. About 18% were inconclusive and are not listed. No stated cut-off is given here; in the data, active means normalized growth mostly below about 0.91 (no sharp cut-off); inconclusive means no clear call, values can overlap the other calls; inactive means mostly above about 0.92. This is one part of the list.

Assay: chemical genetic growth profiling, strain panel (AID 1159580);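 further: tested at 20 µM; growth read once vehicle control cultures reached saturation at 30 °C; 1 = growth at the plate median or of vehicle wells; lower values mean less growth of the strain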
Settings: growth OD

Measured: normalized growth

Clc1ccc(C(c2ccc(Cl)cc2)C(Cl)(Cl)Cl)cc1
inactive: S. cerevisiae deletion strains, locus YJR043C, strain POL32, hits give low values 0.996 | S. cerevisiae deletion strains, locus YJR075W, strain HOC1, hits give low values 1.01 | S. cerevisiae deletion strains, locus YKL009W, strain mrt4, hits give low values 0.992 | S. cerevisiae deletion strains, locus YKL068W, hits give low values 1.02 | S. cerevisiae deletion strains, locus YKL085W, strain MDH1 (second series), hits give low values 1.01 | S. cerevisiae deletion strains, locus YKL085W, strain MDH1, hits give low values 1.01 | S. cerevisiae deletion strains, locus YKL160W, strain elf1, hits give low values 1.01 | S. cerevisiae deletion strains, locus YKL190W, strain CNB1, hits give low values 0.996 | S. cerevisiae deletion strains, locus YKR001C, strain vps1, hits give low values 0.997 | S. cerevisiae deletion strains, locus YKR026C, strain gcn3, hits give low values 1.01 | S. cerevisiae deletion strains, locus YKR091W, strain srl3, hits give low values 1 | S. cerevisiae deletion strains, locus YLL001W, strain dnm1, hits give low values 1.02 | S. cerevisiae deletion strains, locus YLL026W, hits give low values 1.01 | S. cerevisiae deletion strains, locus YLL041C, strain sdh2, hits give low values 1.01 | S. cerevisiae deletion strains, locus YLR027C, strain aat2, hits give low values 1.01 | S. cerevisiae deletion strains, locus YLR039C, strain RIC1, hits give low values 1.05 | S. cerevisiae deletion strains, locus YLR058C, strain SHM2, hits give low values 1.02 | S. cerevisiae deletion strains, locus YLR102C, strain apc9, hits give low values 0.992 | S. cerevisiae deletion strains, locus YLR221C, strain rsa3, hits give low values 1.01 | S. cerevisiae deletion strains, locus YLR258W, strain gsy2, hits give low values 1.01 | S. cerevisiae deletion strains, locus YLR262C, strain YPT6 (second series), hits give low values 0.985 | S. cerevisiae deletion strains, locus YLR262C, strain YPT6, hits give low values 0.999 | S. cerevisiae deletion strains, locus YLR268W, strain sec22, hits give low values 1 | S. cerevisiae deletion strains, locus YLR320W, strain mms22, hits give low values 0.99 | S. cerevisiae deletion strains, locus YLR330W, strain CHS5, hits give low values 1.02 | S. cerevisiae deletion strains, locus YLR342W, strain FKS1 (second series), hits give low values 1.04 | S. cerevisiae deletion strains, locus YLR342W, strain FKS1, hits give low values 1.01 | S. cerevisiae deletion strains, locus YLR357W, strain rsc2, hits give low values 1.03 | S. cerevisiae deletion strains, locus YLR370C, strain arc18, hits give low values 1.01 | S. cerevisiae deletion strains, locus YLR371W, strain rom2, hits give low values 0.995 | S. cerevisiae deletion strains, locus YLR384C, strain iki3, hits give low values 1 | S. cerevisiae deletion strains, locus YLR418C, strain cdc73, hits give low values 0.984 | S. cerevisiae deletion strains, locus YML016C, strain PPZ1, hits give low values 1.03 | S. cerevisiae deletion strains, locus YML032C, strain rad52, hits give low values 0.992 | S. cerevisiae deletion strains, locus YML120C, strain ndi1, hits give low values 0.997 | S. cerevisiae deletion strains, locus YML124C, strain tub3, hits give low values 1 | S. cerevisiae deletion strains, locus YMR058W, strain fet3, hits give low values 1.01 | S. cerevisiae deletion strains, locus YMR078C, strain ctf18, hits give low values 0.991 | S. cerevisiae deletion strains, locus YMR125W, strain sto1, hits give low values 1.01 | S. cerevisiae deletion strains, locus YMR129W, hits give low values 1.01 | S. cerevisiae deletion strains, locus YMR205C, strain PFK2, hits give low values 0.977 | S. cerevisiae deletion strains, locus YMR223W, strain ubp8, hits give low values 0.991 | S. cerevisiae deletion strains, locus YMR231W, strain pep5, hits give low values 1.01 | S. cerevisiae deletion strains, locus YMR263W, strain SAP30, hits give low values 1.02 | S. cerevisiae deletion strains, locus YMR307W, strain GAS1, hits give low values 0.918 | S. cerevisiae deletion strains, locus YNL067W, strain RPL9B, hits give low values 1.01 | S. cerevisiae deletion strains, locus YNL071W, strain lat1, hits give low values 1.02 | S. cerevisiae deletion strains, locus YNL128W, strain TEP1, hits give low values 1.02 | S. cerevisiae deletion strains, locus YNL153C, strain GIM3, hits give low values 1.02 | S. cerevisiae deletion strains, locus YNL209W, strain ssb2, hits give low values 1 | S. cerevisiae deletion strains, locus YNL233W, strain BNI4, hits give low values 1.01 | S. cerevisiae deletion strains, locus YNL248C, strain rpa49, hits give low values 1 | S. cerevisiae deletion strains, locus YNL250W, strain rad50, hits give low values 1 | S. cerevisiae deletion strains, locus YNL271C, strain bni1, hits give low values 0.997 | S. cerevisiae deletion strains, locus YNL298W, strain CLA4, hits give low values 1.02 | S. cerevisiae deletion strains, locus YNL307C, strain MCK1, hits give low values 0.963 | S. cerevisiae deletion strains, locus YNL322C, strain KRE1 (second series), hits give low values 1.01 | S. cerevisiae deletion strains, locus YNL322C, strain KRE1, hits give low values 1.02 | S. cerevisiae deletion strains, locus YNR049C, strain mso1, hits give low values 1.01 | S. cerevisiae deletion strains, locus YNR052C, strain pop2, hits give low values 0.991 | S. cerevisiae deletion strains, locus YOL006C, strain TOP1, hits give low values 1.02 | S. cerevisiae deletion strains, locus YOL012C, strain htz1 1.14 | S. cerevisiae deletion strains, locus YOL147C, strain pex11, hits give low values 1 | S. cerevisiae deletion strains, locus YOR001W, strain rrp6, hits give low values 1.01 | S. cerevisiae deletion strains, locus YOR061W, strain CKA2, hits give low values 1.01 | S. cerevisiae deletion strains, locus YOR069W, strain VPS5, hits give low values 1.01 | S. cerevisiae deletion strains, locus YOR070C, strain gyp1, hits give low values 1.01 | S. cerevisiae deletion strains, locus YOR080W, strain dia2, hits give low values 1.01 | S. cerevisiae deletion strains, locus YOR083W, strain WHI5, hits give low values 1.01 | S. cerevisiae deletion strains, locus YOR106W, strain vam3, hits give low values 0.988 | S. cerevisiae deletion strains, locus YOR136W, strain idh2, hits give low values 0.99 | S. cerevisiae deletion strains, locus YOR144C, strain elg1, hits give low values 1 | S. cerevisiae deletion strains, locus YOR184W, strain ser1, hits give low values 0.982 | S. cerevisiae deletion strains, locus YOR265W, strain rbl2, hits give low values 1.01 | S. cerevisiae deletion strains, locus YOR270C, strain vph1, hits give low values 1.01 | S. cerevisiae deletion strains, locus YOR290C, strain snf2, hits give low values 1 | S. cerevisiae deletion strains, locus YOR316C, strain cot1, hits give low values 1.01 | S. cerevisiae deletion strains, locus YPL051W, strain arl3, hits give low values 1 | S. cerevisiae deletion strains, locus YPL055C, strain LGE1, hits give low values 0.989 | S. cerevisiae deletion strains, locus YPL078C, strain atp4, hits give low values 1.01 | S. cerevisiae deletion strains, locus YPL106C, strain sse1, hits give low values 1.03 | S. cerevisiae deletion strains, locus YPL240C, strain hsp82, hits give low values 0.999 | S. cerevisiae deletion strains, locus YPL241C, strain CIN2, hits give low values 1.02 | S. cerevisiae deletion strains, locus YPR119W, strain clb2, hits give low values 0.998 | S. cerevisiae deletion strains, locus YPR141C, strain kar3, hits give low values 1.01 | S. cerevisiae deletion strains, locus YPR163C, strain tif3, hits give low values 0.998 | S. cerevisiae deletion strains, locus YPR167C, strain met16, hits give low values 0.997 | S. cerevisiae deletion strains, strain wtn01, hits give low values 0.997 | S. cerevisiae strains, strain wild type, hits give low values 1.01
